# Source: PubChem BioAssay
# An excerpt weighted towards active compounds, which were near 3.7% of everything screened.
# MITF act: activators of MITF-driven TRPM1 promoter activity in SK-MEL-5 cells. SK-MEL-5 TRPM1-promoter luciferase, 24 h; % of positive control, neutral wells = 0. activation, % at 12.5 µM. 300,000 tested, 0.75% active;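 active means mean activation of at least 80% with every replicate also reaching 80%; inconclusive means mean reaches 80% but some replicate falls short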;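 further: 0% = neutral control wells and 100% = parthenolide positive control wells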
# esBAF inh: inhibitors of esBAF chromatin remodeling in mouse ES cells | 350,000 tested, 2% active | Bmi1-luciferase knock-in reporter, 24 h; 100% = twice the neutral-well signal | AID 602393 | reporter increase, % at 12.5 µM; in the data active means activation above about 40%; inconclusive means no clear call, values can overlap the other calls;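 further: 0% = median of the plate's neutral control wells and 100% = double that signal; a rise in the Bmi1 reporter signal indicates esBAF inhibition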
# MLL AF4-AF9 inh: inhibitors of human MLL-AF4/AF9 interaction; 350,000 tested, 0.47% active; inhibition, % at 10 µM; AID 651704; AlphaScreen, biotin-AF4 peptide binding to FLAG-AF9;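 active means every replicate reaching a set inhibition limit, whatever the replicate mean, cut at about 25% in these data; inconclusive means mean inhibition reaches that limit but some replicates miss it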;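 further: 0% = plate neutral control median and 100% = total signal loss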
# Target sequence (P42568 whole entry, looked up): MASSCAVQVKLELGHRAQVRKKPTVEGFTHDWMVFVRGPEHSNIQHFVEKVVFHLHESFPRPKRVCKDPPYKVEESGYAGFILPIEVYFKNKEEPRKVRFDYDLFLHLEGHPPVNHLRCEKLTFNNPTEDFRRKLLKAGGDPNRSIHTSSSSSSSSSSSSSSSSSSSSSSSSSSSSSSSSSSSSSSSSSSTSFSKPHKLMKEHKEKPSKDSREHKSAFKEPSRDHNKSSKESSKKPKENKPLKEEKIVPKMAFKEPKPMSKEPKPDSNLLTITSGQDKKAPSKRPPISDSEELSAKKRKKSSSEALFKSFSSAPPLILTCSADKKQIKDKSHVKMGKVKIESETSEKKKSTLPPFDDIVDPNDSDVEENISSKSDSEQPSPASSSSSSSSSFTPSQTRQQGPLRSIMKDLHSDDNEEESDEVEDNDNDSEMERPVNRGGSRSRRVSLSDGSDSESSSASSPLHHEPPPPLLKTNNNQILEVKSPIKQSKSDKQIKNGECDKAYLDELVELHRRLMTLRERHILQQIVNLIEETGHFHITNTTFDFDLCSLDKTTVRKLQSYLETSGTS
# Wnt act: Wnt/beta-catenin pathway activation. activation, % at 9.35 µM. Wnt/beta-catenin reporter cell assay, activator, plate reader. 300,000 tested, 1.2% active; in the data active means activation above about 30%, passing the limit was not always enough; inconclusive means no clear call, values can overlap the other calls;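 further: 0% = neutral control wells and 100% = positive control wells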
# Ecoli rRNA inh: inhibits bacterial ribosomal RNA function over humanized ribosomes. E. coli WT GFP vs humanized-ribosome RFP mutants, fluorescence, 24 h; hits give low values; DMSO median 0, no signal -100. AID 720706. 350,000 tested, 1.6% active. GFP signal change (wild-type ribosome), % (no concentration beside the values);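 active means significant combined selectivity score with lowered wild-type GFP, culture density cut under 30%, mutant RFP and density less affected; inactive means any of these conditions unmet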
# The depositor's hits bear a star; ? = inconclusive; . = no result shown.
SMILES,MITF act,esBAF inh,MLL AF4-AF9 inh,Wnt act,Ecoli rRNA inh
O=C(O)c1ccc(N/N=C/c2cccc3cccnc23)cc1,66,.,1,41*,-4
O=C(O)c1ccn2c(C(=O)c3ccccc3)c(-c3ccccc3)cc2c1,7,-4,1,1,-26*
O=C(OCc1nc2ccsc2c(=O)[nH]1)c1ccc(Cl)nc1,-8,-1,-1,41*,10
C/C(=N\NC(=O)c1ccc(Cl)cc1)c1ccccn1,.,-9,6,15,-30
O=C(O)c1ccccc1Nc1ccc(OC(F)F)cc1,5,.,1,0,-16*
NS(=O)(=O)c1ccc(CCNC(=O)c2ccccc2Cc2ccccc2)cc1,-6,1,1,31*,5
Nc1cc(C(=O)c2ccccc2)ccc1N1CCOCC1,.,52*,.,?,.
CN(C)C(=O)/C(=C/c1cn(-c2ccccc2)nc1-c1cccc([N+](=O)[O-])c1)NC(=O)c1ccccc1,-13,-5,.,56*,.
O=C(c1ccco1)N1CCN(C(=O)c2ccco2)C1=S,-6,.,1,-8,-3
COc1ccc(OCC(=O)N/N=C(\C)c2cccs2)cc1,2,.,0,-3,-10
CC(C)N1C(=O)S/C(=C\c2ccc(-c3ccc(Cl)c(C(=O)O)c3)o2)C1=O,.,48*,-5,30,-29
CN(C)c1nc(-c2ccc([N+](=O)[O-])cc2)cs1,?,67*,.,.,.
COc1ccc(CN(C)C[C@@H]2Oc3ccc(NS(=O)(=O)c4ccccc4)cc3C(=O)N([C@H](C)CO)C[C@@H]2C)cc1,.,-4,0,.,-1
O=C(NNC(=O)c1ccc([N+](=O)[O-])o1)c1ccccc1,-26,.,.,.,.
COc1ccc(OCC(=O)NC(=S)Nc2ccccc2F)cc1,1,.,-4,0,7
COc1cc(N)c(Cl)cc1C(=O)OCC(=O)Nc1cccnc1Cl,22,0,-1,1,-11
CCOC(=O)c1nn(-c2ccc([N+](=O)[O-])cc2)cc1O,42,27,-5,17,0
Cc1cc(C)n(-c2nc3c(c(=O)[nH]c(=O)n3C)n2C(C)C)n1,-3,1,.,.,.
Cc1ccc(N2NC(=O)/C(=C/c3ccc(-c4ccc(Cl)c(C(=O)O)c4)o3)C2=O)cc1,6,-8,-3,0,15
CCN1C(=O)/C(=C/c2ccc(N3CCCC3)cc2)NC1=S,49,49*,.,16,.
CN(Cc1ccccc1F)Cc1cc(=O)oc2cc(O)c(Cl)cc12,10,6,-2,-2,-7
COc1cc(/C=N/Nc2ccc(C(=O)O)cc2)ccc1O,-16,.,4,7,.
COC(=O)CCC(=O)Nc1sc2c(c1C#N)CCCC2,-18,-7,.,-3,.
Cc1ccccc1C(=O)O/N=C(\N)c1ccccc1,-12,41,-2,27,5
Cc1cccc(NC(=O)c2onc3c2CCCC3)c1C,86*,51*,.,.,.
SMILES,MITF act,esBAF inh,MLL AF4-AF9 inh,Wnt act,Ecoli rRNA inh
COc1ccc(C(=O)c2ccccc2)cc1,13,.,-1,0,10
CC(C)(C)OC(=O)N1CCC(c2c(C(=O)N3CCN(C4CCCCC4)CC3)cnn2-c2ccc(F)cc2)CC1,3,-10,1,-2,3
Nn1c(SCc2ccccc2)nnc1-c1ccccn1,.,43*,.,.,.
CC(C)/C=C/CN1CCCC(N2CCN(c3cccc(Cl)c3)CC2)C1 (stereo not drawn),.,-2,7,-3,-10
O=C(/C=C/c1ccccc1[N+](=O)[O-])OCC(=O)c1ccccc1,25,.,1,-2,-22*
CCS(=O)(=O)N1CCCC(c2nc(-c3cccc(OC)c3)no2)C1 (stereo not drawn),56,67*,4,10,-14
COC(=O)c1ccc(CSc2cc(C)c3ccccc3n2)o1,9,.,-3,2,-22*
CCN(Cc1ccccc1)c1ccc(/C=C(\C#N)c2ccccn2)cc1,121*,77*,.,96*,.
Cc1ccccc1-n1ncc2c(SCC(=O)N3c4ccccc4CC3C)ncnc21 (stereo not drawn),6,-5,6,-5,-26*
S=C(Nc1ccc(Nc2ccccc2)cc1)Nc1ccccn1,0,.,10,-1,-32*
CCOC(=O)N1CCN(C(=S)NC2CCCCC2)CC1,-8,.,0,0,-2
C/C(=N\OC(=O)c1c(-c2ccccc2Cl)noc1C)c1ccncc1,4,.,3,-2,-23*
COc1cccc(C(=O)O/N=C(\N)c2ccncc2)c1,53,37,-7,0,-8
COc1cc(/C=N/NC(=O)c2cc(-c3ccc4c(c3)OCO4)n[nH]2)ccc1O,3,.,-2,5,-26*
CNC(=O)c1ccsc1NC(=O)CCS(=O)(=O)c1ccc(F)cc1,-9,-5,0,-1,12
Cc1ccc(NC(=O)c2ccc3c(c2)OCO3)cc1Cl,51,30,-3,4,-3
COc1cc(/C=C(\C#N)C(=O)N2CCc3ccccc32)ccc1O,-9,-1,5,-2,-33*
[O-]/C(=C(\C(=S)Nc1ccc(SC(F)F)cc1)[n+]1cccc(CO)c1)c1ccc(Cl)s1,1,.,9,3,-31*
CC(C)NC(=O)Nc1ccc2c(c1)C(=O)N([C@@H](C)CO)C[C@@H](C)[C@@H](CN(C)C(=O)Nc1ccc3c(c1)OCO3)O2,.,0,-3,.,2
O=C(CN(C1CCCCC1)S(=O)(=O)c1ccccc1)NCc1ccco1,-8,2,.,-8,.
O=C(COc1ccccc1[N+](=O)[O-])Nc1ccc(Br)cc1,80,.,-13,48*,8
COc1ccc2c3c(n(C)c2c1)[C@H](CO)N(S(C)(=O)=O)CC31CN(C(=O)c2ccccn2)C1,.,.,3,.,1
O=C(Nc1cc(Br)ccc1O)C1CC(c2c(F)cccc2Cl)=NO1 (stereo not drawn),.,1,-2,-1,-36*
CC(=O)Nc1ccc2c(c1)C(=O)c1ccccc1C2=O,.,27,.,.,.
C[C@@H]1CN([C@H](C)CO)C(=O)c2cccc(NC(=O)c3cnccn3)c2O[C@H]1CN(C)Cc1ccc(C(=O)O)cc1,.,-3,-3,.,4
O=C(N/N=C/c1ccc(O)cc1O)C(=O)N/N=C/c1ccc(O)cc1O,.,4,-3,-4,-24*
Cc1ccc(NC(=O)CNCc2ccccc2)c(Br)c1,22,.,-2,2,-28*
O=C(OCc1cc(=O)n2ccsc2n1)c1ccc(O)cc1O,54,54*,-1,26,-11
CCN(C(=O)COC(=O)c1cc(-c2cccs2)nc2ccccc12)C1CCS(=O)(=O)C1 (stereo not drawn),19,.,4,-2,-23*
Brc1ccc(C2=CC(c3ccco3)n3nnnc3N2)cc1 (stereo not drawn),1,.,2,18,7
